In all, about 16,000 sequences were measured (“rpm ratio (pull-down/input)”: median about 0.5, highest 2% from about 5.5 on). Shown is part of a subset that was picked to be rich in the highest values.

The assay addresses T1, MBP-FoxP3dN (Mus musculus, UniProt Q99JB6 188-423).
T1 sequence: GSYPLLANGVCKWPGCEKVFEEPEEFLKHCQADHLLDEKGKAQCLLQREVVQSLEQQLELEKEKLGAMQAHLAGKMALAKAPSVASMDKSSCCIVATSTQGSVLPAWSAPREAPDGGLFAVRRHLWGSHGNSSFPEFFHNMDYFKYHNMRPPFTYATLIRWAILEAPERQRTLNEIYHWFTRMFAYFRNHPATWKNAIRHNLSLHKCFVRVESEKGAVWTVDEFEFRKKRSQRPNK
Put plainly: PD-seq (MBP pull-down with sequencing); 20 mM Tris-HCl pH 7.5, 100 mM NaCl, 1.5 mM MgCl2, 0.4 uM protein, 0.1 uM dsDNA library, 30 min, room temperature, amylose pull-down; high values mean tight binding. The note with it: protein: recombinant; tags: His6-MBP; chain copies: 2; dsDNA, one strand shown. A digest of the protocol: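 Binding is given as reads-per-million enrichment, pull-down over input, with replicates pooled. The bait was an N-terminus-lacking mouse FoxP3 or FoxP1 fragment with a His6-MBP tag, expressed in E. coli and used at 0.4 µM with 0.1 µM Klenow-filled degenerate double-stranded DNA library for 30 min at room temperature in Tris pH 7.5 buffer with NaCl and MgCl2. Amylose resin pull-down with three washes was followed by proteinase K release, PCR barcoding and Illumina sequencing.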
On to “GATGATTGTTCTCCCAGCTGATGAATTCTGGCATTCGAGTAAACAAATTTTCCTAATCTTTCTGTTCAAGCGCCATCTAC”, for which the binding signal is 4.83 RPM ratio (pull-down/input).

Take “GATGATTGTTCTCCCAGCTGATGAATTGTTATATTCGAGTAAACAAATTTTCCTAATCTTTCTGTTCAAGCGCCATCTAC”: the binding signal is 1.27 RPM ratio (pull-down/input).

“GATGATTGTTCTCCCAGCTGATGAATTGTTTGCGTCGAGTAAACAAATTTTCCTAATCTTTCTGTTCAAGCGCCATCTAC”: the binding signal is 6.41 RPM ratio (pull-down/input).

For “GATGATTGTTCTCCCAGCTGATGAATTATTATTGTCGAGTAAACAAATTTTCCTAATCTTTCTGTTCAAGCGCCATCTAC”, the binding signal was 2.61 RPM ratio (pull-down/input).

Turning to “GATGATTGTTCTCCCAGCTGATGAATTCTGTAGGTCGAGTAAACAAATTTTCCTAATCTTTCTGTTCAAGCGCCATCTAC”, the binding signal is 0.948 RPM ratio (pull-down/input).

On to “GATGATTGTTCTCCCAGCTGATGAATTGTGTGTATCGAGTAAACAAATTTTCCTAATCTTTCTGTTCAAGCGCCATCTAC”, for which the binding signal was 6.39 RPM ratio (pull-down/input).

Turning to “GATGATTGTTCTCCCAGCTGATGAATTCAGTATATCGAGTAAACAAATTTTCCTAATCTTTCTGTTCAAGCGCCATCTAC”, the binding signal is 2.12 RPM ratio (pull-down/input).

As to “GATGATTGTTCTCCCAGCTGATGAATTGCCTCCATCGAGTAAACAAATTTTCCTAATCTTTCTGTTCAAGCGCCATCTAC”, the binding signal is 1.28 RPM ratio (pull-down/input).

As for “GATGATTGTTCTCCCAGCTGATGAATTTATATTATCGAGTAAACAAATTTTCCTAATCTTTCTGTTCAAGCGCCATCTAC”, the binding signal was 1.6 RPM ratio (pull-down/input).

As to “GATGATTGTTCTCCCAGCTGATGAATTTCTGTGTTCGAGTAAACAAATTTTCCTAATCTTTCTGTTCAAGCGCCATCTAC”, the binding signal was 0.716 RPM ratio (pull-down/input).

“GATGATTGTTCTCCCAGCTGATGAATTGTATTTGTCGAGTAAACAAATTTTCCTAATCTTTCTGTTCAAGCGCCATCTAC”: the binding signal was 6.43 RPM ratio (pull-down/input).

Consider “GATGATTGTTCTCCCAGCTGATGAATTGGGGGAGTCGAGTAAACAAATTTTCCTAATCTTTCTGTTCAAGCGCCATCTAC”, for which the binding signal was 0.355 RPM ratio (pull-down/input).

For the sequence “GATGATTGTTCTCCCAGCTGATGAATTACTTGTTTCGAGTAAACAAATTTTCCTAATCTTTCTGTTCAAGCGCCATCTAC”, the binding signal was 0.804 RPM ratio (pull-down/input).

In the case of “GATGATTGTTCTCCCAGCTGATGAATTGCAACTCTCGAGTAAACAAATTTTCCTAATCTTTCTGTTCAAGCGCCATCTAC”, the binding signal is 2.79 RPM ratio (pull-down/input).

Take “GATGATTGTTCTCCCAGCTGATGAATTCTACAACTCGAGTAAACAAATTTTCCTAATCTTTCTGTTCAAGCGCCATCTAC”: the binding signal is 0.303 RPM ratio (pull-down/input).

On to “GATGATTGTTCTCCCAGCTGATGAATTGGTTTATTCGAGTAAACAAATTTTCCTAATCTTTCTGTTCAAGCGCCATCTAC”, for which the binding signal was 4.04 RPM ratio (pull-down/input).

Consider “GATGATTGTTCTCCCAGCTGATGAATTTTGTTCGTCGAGTAAACAAATTTTCCTAATCTTTCTGTTCAAGCGCCATCTAC”, for which the binding signal was 1.45 RPM ratio (pull-down/input).

For the sequence “GATGATTGTTCTCCCAGCTGATGAATTACAGCCGTCGAGTAAACAAATTTTCCTAATCTTTCTGTTCAAGCGCCATCTAC”, the binding signal is 0.412 RPM ratio (pull-down/input).

Turning to “GATGATTGTTCTCCCAGCTGATGAATTGACTCCCTCGAGTAAACAAATTTTCCTAATCTTTCTGTTCAAGCGCCATCTAC”, the binding signal was 0.386 RPM ratio (pull-down/input).

“GATGATTGTTCTCCCAGCTGATGAATTTCTGCTGTCGAGTAAACAAATTTTCCTAATCTTTCTGTTCAAGCGCCATCTAC”: the binding signal is 0.378 RPM ratio (pull-down/input).

As to “GATGATTGTTCTCCCAGCTGATGAATTTGTGTACTCGAGTAAACAAATTTTCCTAATCTTTCTGTTCAAGCGCCATCTAC”, the binding signal was 6.72 RPM ratio (pull-down/input).

As to “GATGATTGTTCTCCCAGCTGATGAATTAGTTCTCTCGAGTAAACAAATTTTCCTAATCTTTCTGTTCAAGCGCCATCTAC”, the binding signal is 0.491 RPM ratio (pull-down/input).

Regarding “GATGATTGTTCTCCCAGCTGATGAATTCGTATGCTCGAGTAAACAAATTTTCCTAATCTTTCTGTTCAAGCGCCATCTAC”, the binding signal is 2.01 RPM ratio (pull-down/input).

As to “GATGATTGTTCTCCCAGCTGATGAATTATACTTGTCGAGTAAACAAATTTTCCTAATCTTTCTGTTCAAGCGCCATCTAC”, the binding signal was 1.05 RPM ratio (pull-down/input).

Consider “GATGATTGTTCTCCCAGCTGATGAATTTTGGGCATCGAGTAAACAAATTTTCCTAATCTTTCTGTTCAAGCGCCATCTAC”, for which the binding signal is 0.782 RPM ratio (pull-down/input).

Take “GATGATTGTTCTCCCAGCTGATGAATTCGGGCATTCGAGTAAACAAATTTTCCTAATCTTTCTGTTCAAGCGCCATCTAC”: the binding signal is 4.9 RPM ratio (pull-down/input).

With “GATGATTGTTCTCCCAGCTGATGAATTAGTCGGATCGAGTAAACAAATTTTCCTAATCTTTCTGTTCAAGCGCCATCTAC”, the binding signal is 0.297 RPM ratio (pull-down/input).

On to “GATGATTGTTCTCCCAGCTGATGAATTCTCTGCCTCGAGTAAACAAATTTTCCTAATCTTTCTGTTCAAGCGCCATCTAC”, for which the binding signal is 0.284 RPM ratio (pull-down/input).

Regarding “GATGATTGTTCTCCCAGCTGATGAATTGTGGGGGTCGAGTAAACAAATTTTCCTAATCTTTCTGTTCAAGCGCCATCTAC”, the binding signal was 0.783 RPM ratio (pull-down/input).

As for “GATGATTGTTCTCCCAGCTGATGAATTAGTTGTTTCGAGTAAACAAATTTTCCTAATCTTTCTGTTCAAGCGCCATCTAC”, the binding signal is 6.61 RPM ratio (pull-down/input).

Turning to “GATGATTGTTCTCCCAGCTGATGAATTATGATGTTCGAGTAAACAAATTTTCCTAATCTTTCTGTTCAAGCGCCATCTAC”, the binding signal was 3.29 RPM ratio (pull-down/input).

“GATGATTGTTCTCCCAGCTGATGAATTAGGTCCTTCGAGTAAACAAATTTTCCTAATCTTTCTGTTCAAGCGCCATCTAC”: the binding signal is 0.354 RPM ratio (pull-down/input).

Turning to “GATGATTGTTCTCCCAGCTGATGAATTTAGGGCTTCGAGTAAACAAATTTTCCTAATCTTTCTGTTCAAGCGCCATCTAC”, the binding signal was 0.514 RPM ratio (pull-down/input).

As for “GATGATTGTTCTCCCAGCTGATGAATTTATTTGATCGAGTAAACAAATTTTCCTAATCTTTCTGTTCAAGCGCCATCTAC”, the binding signal was 2.62 RPM ratio (pull-down/input).

On to “GATGATTGTTCTCCCAGCTGATGAATTCTCAGCTTCGAGTAAACAAATTTTCCTAATCTTTCTGTTCAAGCGCCATCTAC”, for which the binding signal was 0.293 RPM ratio (pull-down/input).

Consider “GATGATTGTTCTCCCAGCTGATGAATTCGGCATTTCGAGTAAACAAATTTTCCTAATCTTTCTGTTCAAGCGCCATCTAC”, for which the binding signal is 5.91 RPM ratio (pull-down/input).

For “GATGATTGTTCTCCCAGCTGATGAATTGATTGTCTCGAGTAAACAAATTTTCCTAATCTTTCTGTTCAAGCGCCATCTAC”, the binding signal was 2.86 RPM ratio (pull-down/input).

“GATGATTGTTCTCCCAGCTGATGAATTTTACGATTCGAGTAAACAAATTTTCCTAATCTTTCTGTTCAAGCGCCATCTAC”: the binding signal was 0.308 RPM ratio (pull-down/input).

Values taken from article PMC12820563, “FoxP3 forms a head-to-head dimer in vivo and stabilizes its multimerization on adjacent microsatellites”.
